Assay results from PMC7819943, “Rice protein-binding microarrays: a tool to detect cis-acting elements near promoter regions in rice”.
The full ranking holds about 68,000 sequences; the median of “fluorescence intensity (a.u.)” is about 9,100, and the highest 2% start at about 16,000. The list comes from a sample in which the highest values are over-represented; it also holds similar and randomly drawn sequences.

target: OsWRKY34 (Oryza sativa, UniProt Q0JBA9 1-250); assay: protein-binding microarray (RPBM); PBS, 2% BSA, 51.3 ng/ul salmon testes DNA, 50 uM zinc acetate, 200 nM TF, 25 C, 1 h; high values mean tight binding; conditions: protein: recombinant; tags: N-terminal polyhistidine and DsRed monomer fusion (pET32a); label: CyDye5-dUTP incorporated in the synthesized complementary strand; 3' TTTTT single-stranded linker to array surface; dsDNA, one strand shown
Method in brief: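 Using Ni–NTA, transcription factors fused N-terminally to polyhistidine and DsRed were purified after expression in E. coli BL21-CodonPlus. These were incubated at 200 nM with a blocked, double-stranded custom Agilent array for 1 h at 25 °C in a buffer containing 50 µM zinc acetate, and the array was washed. The binding signal is per-feature fluorescence intensity (arbitrary units) on an Axon 4000B scanner.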

Chain of OsWRKY34 (Q0JBA9 entry or part of it): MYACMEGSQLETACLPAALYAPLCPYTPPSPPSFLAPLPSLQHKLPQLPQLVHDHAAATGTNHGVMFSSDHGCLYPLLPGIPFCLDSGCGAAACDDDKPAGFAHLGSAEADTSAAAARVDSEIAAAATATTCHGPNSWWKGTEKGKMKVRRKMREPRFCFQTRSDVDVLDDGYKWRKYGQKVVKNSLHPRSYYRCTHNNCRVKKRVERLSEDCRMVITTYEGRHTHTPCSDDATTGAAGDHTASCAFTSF

Q: With “CATATTATAAGTCGTTTTGACTTTTTTTTCTTAGTCAATCCGGAGTCACCTAGTGCAG” as the sequence, how does the binding signal read?
A: 12100 fluorescence intensity (a.u.)

Q: How did the binding signal turn out when “ATGTATGCACGATGTGAGTGTCCGTGTTTGTAATGTGTTTCGGAGTCACCTAGTGCAG” was run?
A: 11300 fluorescence intensity (a.u.)

Q: For “CCGCTGCCGCTTCCGCTTCCGCTTCTTCCGTTCTGGAGACCGGAGTCACCTAGTGCAG”, which binding signal is on record?
A: 10400 fluorescence intensity (a.u.)

Q: Which binding signal does the source give for “TTTATTCTCTGTTCCTCTTTTTTTCATATTCGTTTTTCACCGGAGTCACCTAGTGCAG” here?
A: 13200 fluorescence intensity (a.u.)

Q: For “GAACCTGTCTACATCGGCCGTGTCTCGTGCACTTGCTCTCCGGAGTCACCTAGTGCAG”, which binding signal is on record?
A: 10700 fluorescence intensity (a.u.)

Q: Which binding signal does the source give for “AATTCTATGCCTCGATACATTTTTGGTGTTTATTATGGTTCGGAGTCACCTAGTGCAG” here?
A: 8460 fluorescence intensity (a.u.)

Q: How did the binding signal turn out when “GTTTACTCCAAGATTCACATTTGACTTTCTTATGCCATAGCGGAGTCACCTAGTGCAG” was run?
A: 9170 fluorescence intensity (a.u.)

Q: With “AAATTTAAAGTAATTTGACTTTGAAAGTCAAAACTTGTAACGGAGTCACCTAGTGCAG” as the sequence, how does the binding signal read?
A: 8600 fluorescence intensity (a.u.)

Q: For “TTGGGTTTAGGGCGGTAATTCGGTTGACCGCGATAGTTCACGGAGTCACCTAGTGCAG”, which binding signal is on record?
A: 12400 fluorescence intensity (a.u.)

Q: For “ACAGCTCTGCTCAACCTTGCCATCTCGATCAATCGATCCTCGGAGTCACCTAGTGCAG”, which binding signal is on record?
A: 11400 fluorescence intensity (a.u.)

Q: “CAAAGGTTCTAATGTTTGACCTCATTCTTATCTAAAACGACGGAGTCACCTAGTGCAG” was tested. Which binding signal did it give?
A: 9440 fluorescence intensity (a.u.)

Q: With “ATCCATCACATCACGAAACCACTTCATGTACTCTTAACATCGGAGTCACCTAGTGCAG” as the sequence, how does the binding signal read?
A: 8080 fluorescence intensity (a.u.)

Q: Which binding signal does the source give for “TCTTTTACACTTCATTTATTTTTTCATGCACCAAGGCTTACGGAGTCACCTAGTGCAG” here?
A: 9810 fluorescence intensity (a.u.)

Q: For “TTTCTCATATGTTTGACCATTCGTCTTATTAAAAAAATTTCGGAGTCACCTAGTGCAG”, which binding signal is on record?
A: 8930 fluorescence intensity (a.u.)

Q: “CCCCGTCGTTGTCGCCACCTACTTCTACCTGCGCGGATTCCGGAGTCACCTAGTGCAG” was tested. Which binding signal did it give?
A: 10800 fluorescence intensity (a.u.)

Q: For “ATCCGCAGACCAAGTCAACACTGCTACGTGAACACCACATCGGAGTCACCTAGTGCAG”, which binding signal is on record?
A: 9850 fluorescence intensity (a.u.)

Q: How did the binding signal turn out when “AACACCGTTCCTCCGCCGCGCCGTCATTGCCACCGGCCTCCGGAGTCACCTAGTGCAG” was run?
A: 9730 fluorescence intensity (a.u.)

Q: For “TGGCTGAGCTTCTTTGCGTGTTCTTGTTTGGGTTTTGGGGCGGAGTCACCTAGTGCAG”, which binding signal is on record?
A: 18700 fluorescence intensity (a.u.)

Q: For “CTTATGTCTCACTAAATATTTACTTTTGCCATCGGCAAATCGGAGTCACCTAGTGCAG”, which binding signal is on record?
A: 8080 fluorescence intensity (a.u.)

Q: Which binding signal does the source give for “CTTGCCATGGTGTTGATTTGGGGCGGGAAGAAGCATCGGGCGGAGTCACCTAGTGCAG” here?
A: 16800 fluorescence intensity (a.u.)

Q: How did the binding signal turn out when “AGGAGGCGGGGCGGGGCGGCGGCGGCGGCGGCGGCGCCCGCGGAGTCACCTAGTGCAG” was run?
A: 11500 fluorescence intensity (a.u.)

Q: For “AATTGTAAAGTTGACTTTAATGTTTTTTTTATTGTGGTTTCGGAGTCACCTAGTGCAG”, which binding signal is on record?
A: 8740 fluorescence intensity (a.u.)

Q: For “GCGGCGGGGTTCCTATCCATGGTTTTTTCGGGCTTGTCCACGGAGTCACCTAGTGCAG”, which binding signal is on record?
A: 18900 fluorescence intensity (a.u.)

Q: With “GAGGGCGGAGGAGGTGGTGAGGGAGGAGGTGCGGAGGCTGCGGAGTCACCTAGTGCAG” as the sequence, how does the binding signal read?
A: 8320 fluorescence intensity (a.u.)

Q: “GCCTTGTCTATTGCCTCAGAAGTTGGTTACCCTGTTGTTGCGGAGTCACCTAGTGCAG” was tested. Which binding signal did it give?
A: 8150 fluorescence intensity (a.u.)

Q: How did the binding signal turn out when “AATGTTGTCCTGTCGGCTGCTTCTGCTCCAACGTCAAGTTCGGAGTCACCTAGTGCAG” was run?
A: 8140 fluorescence intensity (a.u.)

Q: With “TCAGTTTTTGTTTGCAATGTTTGACCACTCGTCTTATTCACGGAGTCACCTAGTGCAG” as the sequence, how does the binding signal read?
A: 18500 fluorescence intensity (a.u.)

Q: How did the binding signal turn out when “GAAAAATTGTCCCTTTTTATTTGGGAGGGGAGGGAGGAGGCGGAGTCACCTAGTGCAG” was run?
A: 17100 fluorescence intensity (a.u.)

Q: For “TTTTGAGTTTTTGTGTGAACTGTTTGACCACTCGTCTTATCGGAGTCACCTAGTGCAG”, which binding signal is on record?
A: 8250 fluorescence intensity (a.u.)

Q: “TGCGCCATCTTTTGTCGTCCCGAGGGGATGGGCGGGGTTGCGGAGTCACCTAGTGCAG” was tested. Which binding signal did it give?
A: 16400 fluorescence intensity (a.u.)

Q: “TTCAGAGTATTGTGATCCTTAAATCGAACCGTTGACTCTACGGAGTCACCTAGTGCAG” was tested. Which binding signal did it give?
A: 9490 fluorescence intensity (a.u.)

Q: How did the binding signal turn out when “GTCCGCATCTCATCCTTCCGCAAGTCCGTATCTCATCCCTCGGAGTCACCTAGTGCAG” was run?
A: 10400 fluorescence intensity (a.u.)

Q: With “GTAGGGGTGGTGGATTTTTTTTTATTTGCTGAGATGATTTCGGAGTCACCTAGTGCAG” as the sequence, how does the binding signal read?
A: 20600 fluorescence intensity (a.u.)

Q: With “ATCCTCATATCGTGTATCCGTATTCGTATCCCCGTATTTGCGGAGTCACCTAGTGCAG” as the sequence, how does the binding signal read?
A: 8230 fluorescence intensity (a.u.)

Q: With “TCAAAATGTTTAACGCCGTTGACTTTTTAGCACATTTTTGCGGAGTCACCTAGTGCAG” as the sequence, how does the binding signal read?
A: 33000 fluorescence intensity (a.u.)

Q: “GGCCGGGCGAGGCGCTGGGAGGTGGCGGCTAGCGGCGGGGCGGAGTCACCTAGTGCAG” was tested. Which binding signal did it give?
A: 8500 fluorescence intensity (a.u.)

Q: With “GATCTCTCTCTCATCAGGACCCCGGCCTTAAGTTGTTTCTCGGAGTCACCTAGTGCAG” as the sequence, how does the binding signal read?
A: 9120 fluorescence intensity (a.u.)

Q: How did the binding signal turn out when “TCCCATCACACACACCACCGCTCCGCTCCATGTCGCACCACGGAGTCACCTAGTGCAG” was run?
A: 8350 fluorescence intensity (a.u.)

Q: How did the binding signal turn out when “CGATCTCAGCTGTCACTCACTATGTGGTTCATCTAACTGACGGAGTCACCTAGTGCAG” was run?
A: 9510 fluorescence intensity (a.u.)

Q: For “GCGGCGAAGCAGGGAGGAGGGAGGAGGAGGGGCGGCGGTGCGGAGTCACCTAGTGCAG”, which binding signal is on record?
A: 12100 fluorescence intensity (a.u.)

Q: With “TTTTATAAATTCGAGCGTGTGCGGGTTTCGTTTTCTCACTCGGAGTCACCTAGTGCAG” as the sequence, how does the binding signal read?
A: 9840 fluorescence intensity (a.u.)

Q: How did the binding signal turn out when “TGTTGTTTTTTATGTGTGAACCTCTTTGATCTCAATGCAACGGAGTCACCTAGTGCAG” was run?
A: 8510 fluorescence intensity (a.u.)

Q: For “AGTATCAAGCGATACAGGAGCTCCTCACTCCATCTCTCTACGGAGTCACCTAGTGCAG”, which binding signal is on record?
A: 8330 fluorescence intensity (a.u.)

Q: Which binding signal does the source give for “CCGGCAAAAGTCTCTCCATCTTGTCATCGTCTTCTCCAGCCGGAGTCACCTAGTGCAG” here?
A: 8410 fluorescence intensity (a.u.)

Q: How did the binding signal turn out when “GCATCCTAACATCCCGCCGAAGGACCTTTTCAACCTCATCCGGAGTCACCTAGTGCAG” was run?
A: 8300 fluorescence intensity (a.u.)

Q: “ATACTCTTGGTTTATCTTTGATTTTGTATATCTTTTTATTCGGAGTCACCTAGTGCAG” was tested. Which binding signal did it give?
A: 9720 fluorescence intensity (a.u.)

Q: Which binding signal does the source give for “AGGTGGAGGTGGGGAGGATGCGGGAGAGGGAGGTGATGATCGGAGTCACCTAGTGCAG” here?
A: 14000 fluorescence intensity (a.u.)
